Data as given in PubChem BioAssay AID492948 (National Center for Advancing Translational Sciences (NCATS), 2010).
Records with an inconclusive call do not appear. The source made the active and inactive calls. The call rests on the fitted dose curve; in most records, active means well fitted activation curve with a large enough effect; inconclusive means small, poorly fitted or top-dose-only effect; inactive means no such curve, though single readings can be large or run the other way.

test: qHTS Assay for Agonists of the Relaxin Receptor RXFP1: V1B Hit Validation; conditions: HEK293 V1B cells, cAMP TR-FRET, 30 min; series mostly up to 115 µM;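 further: counter-screen in HEK293 cells expressing V1B rather than RXFP1 for selectivity; nearly all actives have a fitted effect of over 65% in size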;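 on activation: cAMP accumulation with PDE4 inhibitor Ro 20-1724 present during compound exposure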
Source text: NIH Chemical Genomics Center [NCGC]
NIH Molecular Libraries Probe Production Centers Network [MLPCN]
Assay Submitter (PI): Alexander Agoulnik
The relaxin hormone is involved in the variety of biological functions in normal tissues and diseases. The role of relaxin is well-established in female reproduction and parturition, mammary gland and endometrial development, maintenance of myometrial quiescence during pregnancy. Relaxin signaling through its G protein-coupled receptor (GPCR) RXFP1 results in ECM remodeling through regulation of collagen deposition, cell invasiveness, proliferation and overall tissue homeostasis. […] Recombinant human relaxin (rhRlx) is currently being tested in clinical trials as a protective agent in congestive heart failure, in treating severe preeclampsia, and as an anti-fibrotic agent in systemic sclerosis.
Upon relaxin binding RXFP1 activation leads to the activation of adenylate cyclase (AC) via Gs. cAMP will activate PKA, which phosphorylates many signaling proteins. Thus, detection of cAMP increase is an easy and reliable indication of relaxin receptor activation. To screen for agonists of the relaxin receptor, a HEK293T cell line stably transfected with RXFP1 was used. RXFP1 activation was assayed by changes in cAMP levels as detected with a time-resolved fluorescence energy transfer (TR-FRET) cAMP detection kit.
This assay measures activation of a cell expressing […], another GPCR targeted by relaxin, to determine the selectivity of compounds for RXFP1.
NCGC Assay Protocol Summary:
This is a cell-based assay for cAMP second messenger response to screen for agonists of the RXFP2 receptor. The assay was conducted in the presence of a PDE4 inhibitor (Ro 20174). The cells were lysed and the cAMP levels were measured with a TR-FRET cAMP kit. Presence of cAMP in the cell lysate disrupts binding between the cryptate-labeled anti-cAMP and d2-labeled cAMP pair, leading to a decrease in the TR-FRET signal. Data were normalized to the controls for basal activity (buffer only) and 100% activity (29 nM porcine relaxin). The EC50 values were determined from concentration-response data modeled with the standard Hill equation
1536-well assay protocol for the HEK293 V1B cAMP assay:
(1) Add 3 ul HEK293 RXFP2 cell culture. 2000 cells/well in DMEM/F12, 10% FBS, 1x Pen/Strep (dispensed offline with MultiDrop Combi).
(3) Add 23 nl compounds in DMSO solution. Final concentration was 0.5 - 58 uM.
(4) Incubate 30 min at 37C, 5% CO2.
(5) Add 1 ul cAMP-d2 in lysis buffer (HTRF cAMP HiRange kit, CisBio).
(6) Add 1 ul anti-cAMP antibody-cryptate in lysis buffer (HTRF cAMP HiRange kit, CisBio).
(7) Incubate 30 min at room temperature.
(6) Detect the assay plate in a ViewLux plate reader (PerkinElmer) with Ex=320 nm, Em1=615 nm and Em2=665 nm.
Keywords: relaxin, RXFP1, RXFP2, G-protein coupled receptor, cAMP, agonist, high throughput screening, MLSMR, MLSCN, NIH Roadmap, qHTS and NCGC
Potency means the concentration at half of the fitted maximal effect.

Structure (SMILES) | Potency
O=c1[nH]c(O)c(N=Nc2ccc([N+](=O)[O-])cc2)c(=O)[nH]1 | 17.3 µM (active)
O=C1OCc2cc(N=Nc3c(O)[nH]c(=O)[nH]c3=O)ccc21 | 15.4 µM (active)
Cn1c(O)c(N=Nc2cccc(S(=O)(=O)N3CCOCC3)c2)c(=O)n(C)c1=O | 13.8 µM (active)
Nc1ncc2[nH]cnc2n1 | 24.5 µM (active)
CCC(Oc1cc(Cl)ccc1Cl)C(=O)N1CCC2(CC1)OCCO2 (configuration not stated) | inactive
CCNC(=O)[C@H]1O[C@@H](n2cnc3c(N)ncnc32)[C@H](O)[C@@H]1O | 1.94 µM (active)
O=C(O)c1sc2cc(Cl)ccc2c1Cl | 19.4 µM (active)
